PPARg SRC1 recr: PPARgamma agonists recruiting SRC-1 coactivator, primary screen, biochemical. Peroxisome proliferator-activated receptor gamma (Homo sapiens), P37231. PPARgamma-SRC-1 coactivator recruitment biochemical assay. activation, % at 8 µM. actives 0.41% (n = 200,000). AID 631, 2007; in the data active means activation above about 19%
Target sequence (P37231 whole entry, looked up): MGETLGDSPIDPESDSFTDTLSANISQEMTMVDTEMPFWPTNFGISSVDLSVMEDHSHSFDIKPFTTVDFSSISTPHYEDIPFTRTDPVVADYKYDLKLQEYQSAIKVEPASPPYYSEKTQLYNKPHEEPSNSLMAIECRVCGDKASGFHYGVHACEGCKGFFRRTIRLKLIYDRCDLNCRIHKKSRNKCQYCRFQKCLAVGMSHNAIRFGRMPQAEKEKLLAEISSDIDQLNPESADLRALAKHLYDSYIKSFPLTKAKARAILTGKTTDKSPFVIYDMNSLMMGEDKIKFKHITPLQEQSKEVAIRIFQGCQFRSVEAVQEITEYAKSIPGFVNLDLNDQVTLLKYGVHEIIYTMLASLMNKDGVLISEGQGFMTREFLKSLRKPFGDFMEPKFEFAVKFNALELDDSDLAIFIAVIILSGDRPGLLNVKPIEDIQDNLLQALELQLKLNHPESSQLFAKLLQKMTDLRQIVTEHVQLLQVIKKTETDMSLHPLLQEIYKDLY
PPARg SRC-2 ag: agonists of PPARg-SRC-2 recruitment, primary screen, biochemical, HTS | Peroxisome proliferator-activated receptor gamma (Homo sapiens), P37231 | PPARgamma LBD-SRC-2 recruitment | activation, % at 8 µM | actives 0.34% (n = 200,000); in the data active means activation above about 22%
SRC2 TRFRET art: TR-FRET signal artefacts, primary screen, artefact control for PPARgamma SRC-2 agonist project, biochemical. TR-FRET artefact counter-screen; hits give high values. TR-FRET ratio at 8 µM. actives 0.4% (n = 200,000)
SRC3 TRFRET art: TR-FRET detection interference compounds, artefact control for PPARgamma SRC-3 recruitment agonists, biochemical, TR-FRET ratio; TR-FRET ratio at 8 µM; actives 0.39% (n = 99,000); TR-FRET artefact counter-screen, PPARgamma/SRC-3 format; hits give high values
SRC1 TRFRET art: TR-FRET detection interference compounds, primary screen, artefact control for PPARgamma SRC-1 recruitment agonists, biochemical, TR-FRET emission ratio; TR-FRET detection artefact counter-screen; hits give high values; TR-FRET ratio at 8 µM; actives 0.34% (n = 99,000); in the data active means TR-FRET ratio above about 2300
PPARg SRC3 recr: PPARgamma agonists recruiting SRC-3 coactivator, primary screen, biochemical; Peroxisome proliferator-activated receptor gamma (Homo sapiens), P37231; biochemical PPARgamma/SRC-3 coactivator recruitment assay; activation, % at 8 µM; actives 0.26% (n = 200,000); in the data active means activation above about 23%
Large screens that a line does not name were inactive. Compounds with a hit are over-represented: about 0.84% of the library has one in this group of screens. Unless noted, no stated cut-off is given here; in the data, active means TR-FRET ratio above about 2000; inactive means the rest.

COc1cccc2sc(N3CCN(c4nc5ccccc5s4)CC3)nc12	PPARg SRC3 recr 30.9 (no result: SRC3 TRFRET art, SRC1 TRFRET art)
Cn1cc(SCC(=O)Nc2ccc3c(c2)OCO3)c2ccccc21	none (no result: SRC3 TRFRET art, SRC1 TRFRET art)
Cc1cccc(CN2CCN(C(=O)CCl)CC2)c1	none
CN(C)C=Nc1c(C(=O)c2ccccc2)sc2nccc(N(C)C)c12	none
NS(=O)(=O)c1ccc(CCNC(=O)CSc2ncnc3ccccc23)cc1	none
Clc1cccc2sc(N3CCN(c4ccccc4)CC3)nc12	PPARg SRC-2 ag 28.1
N#CC1=C(N)OC2=C(CCC/C2=C/c2ccoc2)C1c1ccoc1 (stereo not drawn)	PPARg SRC3 recr 31 (no result: SRC3 TRFRET art, SRC1 TRFRET art)
COc1cccc(OC)c1-c1nn2c(-c3cc(-c4ccccc4)n[nH]3)nnc2s1	PPARg SRC1 recr 20 (no result: SRC3 TRFRET art, SRC1 TRFRET art)
Cc1nc2ccc(-c3nc4ccc(N)cc4[nH]3)cc2[nH]1	SRC3 TRFRET art 2163
CCOC(=O)Cc1nnc(NC(=O)c2cccc(OCC)c2)s1	none (no result: SRC3 TRFRET art, SRC1 TRFRET art)
COc1ccc(C2CC(c3ccc4ccccc4c3)=NN2C(=O)CSc2ncccn2)cc1 (stereo not drawn)	SRC3 TRFRET art 2117
CC1(C)CC(=O)C2=C(C1)OC1OC(=O)CC21C (stereo not drawn)	none
OC(C#CCN1CCCC1)(c1ccccc1)c1cccc(F)c1 (stereo not drawn)	PPARg SRC-2 ag 26
COc1ccc(NC(=O)C(CC(=O)O)Cc2ccc(C)cc2)cc1 (stereo not drawn)	none
CC(C)(C)c1cc(C(=S)N2CCN(CCO)CC2)cc(C(C)(C)C)c1O	PPARg SRC3 recr 28 (no result: SRC3 TRFRET art, SRC1 TRFRET art)
CC(C)C(C)(C#N)NC(=O)CSc1nc2scc(-c3ccco3)c2c(=O)n1-c1ccccc1 (stereo not drawn)	SRC2 TRFRET art 2013 (no result: SRC3 TRFRET art, SRC1 TRFRET art)
Nc1nc(-c2ccc(Cl)cc2)nnc1-c1ccc(Br)cc1	SRC3 TRFRET art 3281
Cc1cccc(NC(=O)c2sc3nc(-c4ccc(F)cc4)cn3c2C)n1	PPARg SRC1 recr 35.5 (no result: SRC3 TRFRET art, SRC1 TRFRET art)
CCCCSc1nnc([C@H](C)NC(=O)OC(C)(C)C)o1	PPARg SRC-2 ag 39, SRC2 TRFRET art 2298 (no result: SRC3 TRFRET art, SRC1 TRFRET art)
Cn1c(=O)c(Oc2cc(Cl)cc(Cl)c2)nc2ccccc21	PPARg SRC1 recr 29 (no result: SRC3 TRFRET art, SRC1 TRFRET art)
COCCNC(=O)c1ccccc1NC(=O)CCSc1ccccc1	none
O=C(CSc1nnnn1Cc1ccccc1)NCCc1ccccc1	none
COc1ccccc1N(CC(=O)NCC1CCCO1)C(=O)CCC(=O)Nc1nccs1 (stereo not drawn)	PPARg SRC-2 ag 25 (no result: SRC3 TRFRET art, SRC1 TRFRET art)
S=C(c1ccc(-c2cccc(Cl)c2)o1)N1CCOCC1	none
CS(=O)(=O)c1ccccc1-c1nnc(-c2ccc(Cl)cc2)o1	none
O=C(OCCN(C1=NS(=O)(=O)c2ccccc21)c1ccc(Cl)cc1)c1ccco1	none (no result: SRC3 TRFRET art, SRC1 TRFRET art)
CCOC(=O)/C(C#N)=C/c1cc2ccccc2nc1N1CCCCC1	SRC2 TRFRET art 2031, SRC3 TRFRET art 2129
Cc1ccc(S(=O)(=O)N2CCN(c3ccccc3)CC2)cc1C(N)=O	none
COC(=O)C(Cc1ccccc1)NC(=O)c1cc(S(=O)(=O)N(C)C)ccc1Cl (stereo not drawn)	none
CCN1/C(=C/c2ccc3cc(C)ccc3[n+]2CC)Sc2cc(C)ccc21	none
CC(C)C(C)NC(=O)CSc1nc2scc(-c3ccco3)c2c(=O)n1-c1ccccc1 (stereo not drawn)	none (no result: SRC3 TRFRET art, SRC1 TRFRET art)
COc1ccc(NCCNc2ccc(OC)cc2)cc1	PPARg SRC1 recr 20 (no result: SRC3 TRFRET art, SRC1 TRFRET art)
CCOC(=O)c1sc(C)c2c1NC1(CCCCC1)NC2=O	none (no result: SRC3 TRFRET art, SRC1 TRFRET art)
COC(=O)C1CSC(C(=O)OC)N1C(=O)CN1CCN(c2ccc(OC)cc2)CC1 (stereo not drawn)	none
COC(=O)CCC(=O)c1oc2ccc(Br)cc2c1N	PPARg SRC-2 ag 23.9 (no result: SRC3 TRFRET art, SRC1 TRFRET art)
Cc1onc(-c2c(F)cccc2Cl)c1C(=O)N1C=CC(C(F)(F)F)=NCC1	SRC2 TRFRET art 2038 (no result: SRC3 TRFRET art, SRC1 TRFRET art)
O=C(C(Cc1ccccc1)N1C(=O)c2ccccc2C1=O)N1CCc2ccccc21 (stereo not drawn)	none (no result: SRC3 TRFRET art, SRC1 TRFRET art)
CCn1c(SCC(=O)Nc2ccc(N(C)C)cc2)nnc1-c1cccc(C)c1	none (no result: SRC3 TRFRET art, SRC1 TRFRET art)
O=Nc1c(O)[nH]c2ccc(F)cc12	none
c1csc(-c2csc(-c3cccs3)n2)c1	none (no result: SRC3 TRFRET art, SRC1 TRFRET art)
Cc1c(Nc2scc(-c3ccccc3)[n+]2-c2ccccc2)c(=O)n(-c2ccccc2)n1C	none
c1coc(-c2nnc3sc(Cc4cccs4)nn23)c1	none (no result: SRC3 TRFRET art, SRC1 TRFRET art)
c1csc(Cc2nn3c(-c4n[nH]c5c4CCC5)nnc3s2)c1	PPARg SRC1 recr 20 (no result: SRC3 TRFRET art, SRC1 TRFRET art)
CCOC(=O)C1=NN(c2cccc(Cl)c2)C2=NC(C)=C(C(=O)OC)C(c3cccs3)N12 (stereo not drawn)	PPARg SRC-2 ag 26.7 (no result: SRC3 TRFRET art, SRC1 TRFRET art)
NC(=O)Nc1ccccc1C(=O)N1CCC(O)(c2ccc(Cl)cc2)CC1	none
Cc1occc1C(=O)N/N=C/c1ccc(Br)s1	PPARg SRC1 recr 22
Cc1c(C(=O)OCC(=O)c2ccc3c(c2)OCCO3)oc2ccccc12	SRC2 TRFRET art 2066 (no result: SRC3 TRFRET art, SRC1 TRFRET art)
COc1ccc2c(c1)oc(=O)c1ccccc12	none
Cc1ccc2nc(N3C(=O)C(O)=C(C(=O)c4ccco4)C3c3cccs3)sc2c1 (stereo not drawn)	PPARg SRC1 recr 38, PPARg SRC-2 ag 47, SRC2 TRFRET art 2260, PPARg SRC3 recr 64 (no result: SRC3 TRFRET art, SRC1 TRFRET art)
COc1cccc(Nc2nnc(SCC3CCCCO3)s2)c1 (stereo not drawn)	SRC2 TRFRET art 2017
O=C(CSc1nnnn1Cc1ccccc1)NCC(=O)c1ccccc1	PPARg SRC-2 ag 22.7 (no result: SRC3 TRFRET art, SRC1 TRFRET art)
CCOC(=O)c1c(NC(=O)CSc2nc(C)cc(C)c2C#N)sc(C(C)=O)c1C	PPARg SRC-2 ag 62, SRC2 TRFRET art 3647 (no result: SRC3 TRFRET art, SRC1 TRFRET art)
Cn1c(=O)n(C)c2cc(NC(=O)c3ccccc3[N+](=O)[O-])c(Br)cc21	SRC2 TRFRET art 1997
O=[N+]([O-])c1ccccc1-c1ccc(C(=S)N2CCCC2)o1	SRC2 TRFRET art 1992
CN(C)CCCN(C(=O)c1ccc(N2C(=O)CCC2=O)cc1)c1nc2c(F)cccc2s1	PPARg SRC1 recr 22
O=C(/C=C/c1ccc(S(=O)(=O)NCc2ccco2)cc1)N1CCN(c2ccccc2)CC1	none
CC(C)(C)C1CCc2c(sc(NC(=O)c3cccs3)c2C(N)=O)C1 (stereo not drawn)	PPARg SRC-2 ag 23.7 (no result: SRC3 TRFRET art, SRC1 TRFRET art)
CN(C)CCCN(C(=O)c1ccc2c(c1)CCCC2)c1nc2c(F)cccc2s1	none
Cc1cccc(N2CCN(C(=S)c3ccc(-c4ccccc4[N+](=O)[O-])o3)CC2)c1	none
CCCOc1cc(N(CC)CC)ccc1/C=C(/C#N)c1nc2ccc(C)cc2[nH]1	PPARg SRC-2 ag 37.3, SRC2 TRFRET art 2008 (no result: SRC3 TRFRET art, SRC1 TRFRET art)
